Measurements as given in article PMC5540273 (PLoS ONE, 2017).

Legend:
Details in all cases: concentration: 1 μM, replicates: in singlicate; n = 1
[1] = tested on: PRP4
[2] = tested on: T1, PYK2
T1 construct: gene PTK2B

[3] = tested on: QSK
[4] = tested on: RAF1
[5] = tested on: RET
[6] = tested on: RIOK1
[7] = tested on: RIOK2
[8] = tested on: RIOK3
[9] = tested on: RIPK1
[10] = tested on: RIPK2
[11] = tested on: RIPK4
[12] = tested on: RIPK5
[13] = tested on: ROCK1
[14] = tested on: ROCK2
[15] = tested on: ROS1
[16] = tested on: RPS6KA4(Kin.Dom.1-N-terminal)
[17] = tested on: RPS6KA4(Kin.Dom.2-C-terminal)
[18] = tested on: RPS6KA5(Kin.Dom.1-N-terminal)
[19] = tested on: RPS6KA5(Kin.Dom.2-C-terminal)
[20] = tested on: T2, RSK1(Kin.Dom.1-N-terminal)
T2 construct: gene RPS6KA1
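Note: KINOMEscan kinase panel screen.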

Structure (SMILES) | %Inh [1] [%] | %Inh [2] [%] | %Inh [3] [%] | %Inh [4] [%] | %Inh [5] [%] | %Inh [6] [%] | %Inh [7] [%] | %Inh [8] [%] | %Inh [9] [%] | %Inh [10] [%] | %Inh [11] [%] | %Inh [12] [%] | %Inh [13] [%] | %Inh [14] [%] | %Inh [15] [%] | %Inh [16] [%] | %Inh [17] [%] | %Inh [18] [%] | %Inh [19] [%] | %Inh [20] [%]
CN1c2ccc(-c3ccc(C(N)=O)cc3)cc2-c2[nH]ncc2S1(=O)=O | 12 | 0 | 14 | 11 | 1 | 33 | 0 | 29 | 0 | 0 | 0 | 0 | 0 | 11 | 0 | 17 | 26 | 0 | 0 | 0
Cc1cnc(N)c(/C=C/c2cncc(C(=O)NCCc3ccc(Cl)cc3Cl)c2)c1.Cl [GSK190937] | 6 | 7 | 9 | 0 | 7 | 3 | 79 | 0 | 5 | 13 | 0 | 0 | 71 | 45 | 3 | 4 | 0 | 22 | 0 | 9
CCn1c(-c2c(N)noc2C)nc2cnccc21 [SB-737856] | 11 | 2 | 20 | 23 | 0 | 11 | 0 | 7 | 0 | 0 | 25 | 0 | 0 | 0 | 0 | 12 | 0 | 6 | 23 | 28
CC(=O)c1c(C)c2cnc(Nc3ccc(N4CCNCC4)cn3)nc2n(C2CCCC2)c1=O | 0 | 0 | 0 | 0 | 0 | 0 | 0 | 0 | 0 | 0 | 0 | 0 | 0 | 0 | 0 | 15 | 0 | 0 | 0 | 14
Cl.Cl.Cl.N#Cc1ccc(CCNc2nccc(-c3cccc(CN4CCNCC4)c3)n2)cc1 [GSK2137462] | 0 | 0 | 9 | 12 | 26 | 28 | 42 | 37 | 34 | 24 | 0 | 19 | 33 | 41 | 6 | 0 | 0 | 19 | 5 | 10
NS(=O)(=O)c1cccc(N/C=C2\C(=O)Nc3ccc(S(=O)(=O)Cc4c(Cl)cccc4Cl)cc32)c1 [GSK398099] | 19 | 19 | 11 | 15 | 0 | 19 | 0 | 19 | 0 | 12 | 14 | 0 | 0 | 2 | 0 | 2 | 0 | 0 | 0 | 11
Cc1ccc(NC(=O)Nc2ccccc2)cc1-c1ccc(C(=O)Nc2ccncc2)cc1 [GSK1398471] | 0 | 17 | 13 | 73 | 13 | 35 | 0 | 17 | 0 | 12 | 1 | 0 | 0 | 0 | 0 | 3 | 0 | 13 | 0 | 15
COc1cc2ncnc(Nc3cccc(Br)c3)c2cc1OC.Cl [GI230329] | 37 | 12 | 11 | 0 | 47 | 29 | 0 | – | 2 | 38 | 5 | 8 | 37 | 33 | 28 | 8 | 0 | 0 | 2 | 0
Fc1ccc(-c2nc[nH]c2-c2ccncc2)cc1 [SB-217360] | 0 | 0 | 17 | 18 | 0 | 0 | 0 | 0 | 0 | 66 | 0 | 31 | 0 | 26 | 5 | 0 | 0 | 0 | 19 | 0
O=c1cc(N2CCOCC2)nc2n(Cc3ccccc3F)ccn12 [GSK2297428] | 7 | 0 | 0 | 0 | 0 | 38 | 42 | 28 | 0 | 2 | 0 | 0 | 0 | 0 | 47 | 5 | 0 | 8 | 0 | 5
CNCc1ccc2nc(NC(=O)c3ccc(C(C)(C)C)cc3)cn2c1 | 36 | 7 | 12 | 11 | 14 | 20 | 86 | 25 | 2 | 2 | 14 | 11 | 5 | 13 | 9 | 9 | 9 | 0 | 0 | 0
CC(=O)c1c(C)c2cnc(Nc3ccn(C)n3)nc2n(C2CCCC2)c1=O | 0 | 0 | 0 | 0 | 5 | 0 | 24 | 0 | 2 | 0 | 0 | 0 | 0 | 0 | 4 | 0 | 0 | 0 | 3 | 0
FC(F)(F)c1ccccc1-c1cc(-c2c[nH]nc2-c2ccccn2)ccn1 [GW679396] | 5 | 24 | 0 | 0 | 11 | 13 | 0 | 10 | 12 | 20 | 0 | 0 | 9 | 14 | 6 | 18 | 0 | 24 | 0 | 6
